Experimental data: PubChem BioAssay

Assay: COS7 lysate on small-molecule microarray, probe aHis, 635 nm (AID 1123);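 note: z-score combines 667nm fluorescence intensity with signal-to-noise per printed compound spot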
Details: COS7 cell lysate, fluorescence, higher = more signal
In the case of CN1C(=O)C2C=CC(C(O)c3ccc(F)cc3)N(N(c3ccccc3)c3ccccc3)C2C1=O (stereo not drawn), the composite z-score is reported as 2.82. In the case of Cc1ccc(S[C@]2(C(=O)O)CC(=O)N(Cc3ccccc3C(F)(F)F)[C@@H]2c2ccc(CO)cc2I)cc1, the composite z-score is reported as 1.74. For C[N+](C)(C)CCCC[C@@H]1NC(=O)[C@@H]2C[C@H](C(=O)NCCCCCN)[C@H](c3ccc(O)cc3)N2C1=O, the composite z-score was 1.53. COCCOC(=O)N1C(=O)[C@@]2(c3cc(C#CCCO)ccc31)[C@H](c1ccc(O)cc1)N1[C@H](c3ccccc3)[C@H](c3ccccc3)OC(=O)[C@H]1[C@@H]2C(=O)N1CCN(c2ncccn2)CC1 gave a composite z-score of 2.92. With O=C(CS)NCCCCCNC(=O)[C@@H]1C[C@@H]2C(=O)NCC(=O)N2[C@@H]1c1ccc(O)cc1 the composite z-score was 0.559. For O=C1C2C=CC(C(O)C=Cc3ccc([N+](=O)[O-])cc3)N(n3cnnc3)C2C(=O)N1Cc1ccccc1 (stereo not drawn), the composite z-score was 1.38. C=C(/C(=C/C[C@H](OC(=O)c1ccncc1)c1ccc(OCCO)cc1)c1cc(C(=O)OC)ccc1OC)C(C)C gave a composite z-score of 1.15. With CN(C)CCCC[C@@H]1NC(=O)[C@H]2C[C@@H](C(=O)NCCCCCN)[C@@H](c3cccc(OCCO)c3)N2C1=O the composite z-score was 1.75. CCCNC(=O)[C@@H]1c2ccccc2C(=O)N(Cc2ccccc2OC)[C@H]1c1ccc(CO)cc1 gave a composite z-score of 1.83. For Cc1ccc(S[C@]2(C(=O)O)CC(=O)N(C(C)C)[C@@H]2c2ccc(CO)cc2)cc1, the composite z-score was -0.216. In the case of COCCCNC(=O)[C@@]1(CCS(=O)(=O)c2ccccc2)N=C(c2ccc(OCCCO)cc2)O[C@H]1c1ccccc1N=[N+]=[N-], the composite z-score is reported as 3.05. C=CC[C@@]1(C(=O)N2CCCCC2)N=C(c2ccc(OCCCO)cc2)O[C@@H]1c1ccccc1CN=[N+]=[N-] showed a composite z-score of 3.13. For C#CCN1[C@@H](Cc2ccc(O)cc2)C(=O)O[C@H](Cc2ccccc2)[C@@H]1/C=C/C1CC1, the composite z-score was -0.225. OCC1C=C(/C=C/c2ccccc2)CN1Cc1ccccc1Br (stereo not drawn) showed a composite z-score of 0.672. For COc1ccc(C(=O)Nc2ccc(CN3C(=O)[C@]4(O[C@H](CC(=O)N5CCC[C@H]5CO)[C@@H]([Si](C)(C)c5ccc(OC)cc5)[C@@H]4C)c4ccccc43)cc2)cc1, the composite z-score was 1.72. For CO[C@H]1O[C@H](CO)[C@@H](OC(=O)Nc2ccccc2-c2ccccc2)[C@H](OC(=O)Nc2ccccc2-c2ccccc2)[C@@H]1OC(=O)Nc1ccccc1-c1ccccc1, the composite z-score was 2.18. For O=C1C[C@@](C(=O)NCc2ccccc2)(c2ccc([N+](=O)[O-])cc2)[C@@H](c2ccc(CO)cc2)N1CC12CC3CC(CC(C3)C1)C2, the composite z-score was 1.37. With C=C(CCCC)/C(=C/C[C@H](OC(C)=O)c1ccc(OCCO)cc1)c1cnc2ccccc2c1 the composite z-score was 1.2. For COC(=O)[C@]1(Cc2ccccc2)N=C(c2ccc(OCCCO)cc2)O[C@@H]1c1ccccc1N=[N+]=[N-], the composite z-score was 1.59. COC(=O)C(CC#Cc1ccc2c(c1)[C@]1(C(=O)N2)[C@H](c2ccc(O)cc2)N2[C@H](c3ccccc3)[C@H](c3ccccc3)OC(=O)[C@H]2[C@@H]1C(=O)N1CCN(c2ncccn2)CC1)C(=O)OC showed a composite z-score of 2.47. In the case of CO[C@H]1O[C@H](CO)[C@@H](OC(=O)Nc2ccc(Br)cc2)[C@@H]2OC(=O)[C@H](Cc3cccc(Br)c3)C/C=C/C[C@@H](Cc3cccc(Br)c3)C(=O)O[C@@H]12, the composite z-score is reported as 0.112. With COCCOC(=O)N1C(=O)[C@@]2(c3cc(C#CC4(O)CCCCCC4)ccc31)[C@H](c1ccccc1OCCO)N1[C@H](c3ccccc3)[C@H](c3ccccc3)OC(=O)[C@H]1[C@@H]2C(=O)N1CCc2cc(OC)c(OC)cc2C1 the composite z-score was 1.89. [N-]=[N+]=NCc1ccccc1[C@H]1OC(c2ccc(OCCCO)cc2)=N[C@@]1(Cc1ccccc1)C(=O)N1CCCCC1 gave a composite z-score of 2.32. Compound COCCOC(=O)N1C(=O)[C@@]2(c3cc(C#CC4=CCCCC4)ccc31)[C@H](c1ccc(OCCO)cc1)N1[C@H](c3ccccc3)[C@H](c3ccccc3)OC(=O)[C@H]1[C@@H]2C(=O)N1CCc2cc(OC)c(OC)cc2C1 has a composite z-score of 1.01. With COCC(=C=CC[C@H](O)c1cccc(OCCO)c1)CCO the composite z-score was 1.44. Work on C=CC[C@]1(C(=O)NCc2ccccc2)N=C(c2ccc(OCCCO)cc2)O[C@H]1c1ccccc1CN=[N+]=[N-] yielded a composite z-score of 0.935. C=C(CCCC)C(=O)CC[C@@H](OC(C)=O)c1ccc(CO)o1 showed a composite z-score of 0.423. For COc1ccc(C(=O)Nc2cccc(CN3C(=O)[C@]4(O[C@H](CCn5cc(CCO)nn5)[C@@H]([Si](C)(C)c5ccc(OC)cc5)[C@@H]4C)c4ccccc43)c2)cc1, the composite z-score was 0.98.
